Source: PubChem (several laboratories)
Compounds with a hit are over-represented: about 4.5% of the library has one in this group of screens.
697 NFkB inh: inhibitors of PMA/ionomycin-induced NF-kB reporter, 697 cells, primary screen, B-cell NF-kB inhibitor project, cell-based, luminescence, uHTS. 697 B-cell NF-kB luciferase reporter, 16 h. AID 435022, 2010. hit rate 0.33% among 330,000. inhibition, % at 4 µM; in the data active means inhibition above about 35%
Gli-Sufu antag: Gli-Sufu pathway antagonists, primary screen, luciferase luminescence, Sufu-KO-LIGHT cells, uHTS. inhibition, % at 5 µM. Sufu-KO-LIGHT fibroblasts, Gli luciferase reporter luminescence. hit rate 0.74% among 340,000;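 active means inhibition above about 55%, limit read from the data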;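 further: 0% = DMSO-treated cells and 100% = wells with medium but no cells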
Jurkat NFkB inh: inhibitors of induced NF-kB luciferase reporter, primary screen, TCR NF-kB activation inhibitor project, cell-based, luminescence, uHTS | Jurkat, PMA/ionomycin-induced NF-kB luciferase reporter | inhibition, % at 4 µM | hit rate 0.53% among 330,000; in the data active means inhibition above about 50%
CSC inhib: cancer stem cell viability inhibitors, primary screen, luminescence; cancer stem cell-like cells viability; inhibition, % at 7.5 µM; hit rate 1.1% among 300,000; in the data active means inhibition above about 75%; tested in HMLE shEcad cells
aSyn UTR inh: MLPCN primary screen, SNCA 5' untranslated region | hit rate 0.82% among 300,000 | alpha-synuclein 5'UTR reporter, inhibitor activity | inhibition, % (tested at 7.5 µM); in the data active means inhibition above about 60%;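 further: H4 neuroglioblastoma cells stably carrying SNCA 5'UTR luciferase fusion; 0% = DMSO wells and 100% = positive control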
Mdm2 MdmX PPI: inhibitors of human Mdm2-MdmX association, primary screen, cell-based, luminescence, split luciferase, SaOS-2, uHTS; Protein Mdm4 (Homo sapiens) + E3 ubiquitin-protein ligase Mdm2 (Homo sapiens), …; SaOS-2 split-luciferase Mdm2/MdmX complementation; inhibition, % at 8 µM; hit rate 3% among 330,000;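 active means inhibition of at least 50% at 8 µM in the primary screen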
* marks the source's active call; other numbers are inactive results; ? = inconclusive; . = no result shown.

SMILES | 697 NFkB inh | Gli-Sufu antag | Jurkat NFkB inh | CSC inhib | aSyn UTR inh | Mdm2 MdmX PPI
Cc1ccc(C(C[N+](=O)[O-])n2nc(C)cc2C)cc1 (stereo not drawn) | 14.0 | 18.9 | -1.4 | 100.7* | 7.3 | 30.1
COc1ccc(N2CCN(C(=O)CC(C)S(=O)(=O)c3ccc4c(c3)NC(=O)CO4)CC2)cc1 (stereo not drawn) | -7.8 | -18.5 | -6.0 | -4.8 | 20.9 | 32.4
CCOC(=O)c1c(C)[nH]c(C(=O)Nc2ccc(NC(C)=O)cc2)c1C | 23.2 | -2.6 | 0.7 | . | 89.5* | 18.2
CCn1c(CC(=O)Nc2ccc(C)c(Cl)c2)nnc1SCc1ccc(Cl)c(Cl)c1 | -37.5 | 2.2 | -11.4 | -7.9 | -4.0 | -6.8
CCn1nnnc1SCC(=O)NC1Cc2ccccc2C1 | 7.8 | 1.0 | -7.7 | -5.7 | -23.1 | -27.3
COC(=O)[C@@]1(Cc2ccc(F)cc2)[C@H]2c3cc(C(=O)N4CCCC4)n(Cc4ccc(C(F)(F)F)nc4)c3C[C@H]2CN1C(=O)c1ccccc1 | 3.2 | 18.5 | 9.2 | 12.1 | 17.8 | 7.6
COc1ccccc1NC(=O)CSc1nnc(C2CCCCC2)n1-c1ccccc1 | -34.1 | 11.6 | 11.6 | 82.0* | 20.8 | 30.9
COc1ccccc1N1CCN(C(=O)c2cn(Cc3ccccc3)nc2-c2cccnc2)CC1 | -16.8 | 11.8 | -4.9 | -19.9 | . | 4.6
CC1(C)CC[C@]2(CO)[C@@H](O)C[C@]3(C)C(=CCC4[C@@]5(C)CC[C@H](O)C(C)(C)C5CC[C@]43C)[C@@H]2C1 (stereo partly drawn) | -2.3 | . | -13.0 | 101.7* | -4.7 | -30.5
C=CCn1c(O)c(N=NC(=S)Nc2ccc(OC)cc2)c2ccccc21 | . | 7.2 | . | 26.0 | 84.5* | .
COc1ccc(-c2cc(C(=O)Nc3sc4c(c3C#N)CCCC4)c3ccccc3n2)cc1 | . | -0.5 | . | 18.0 | . | .
CC(=O)c1ccc(NC(=O)/C(=C\c2ccc(F)cc2)NC(=O)c2ccco2)cc1 | -4.9 | -17.0 | 16.2 | -9.3 | 12.0 | -7.4
O=C(CCC1CCCC1)Nc1ccc(C(=O)NCc2cccnc2)cc1 | 10.3 | 26.1 | -17.1 | ? | 71.9* | 6.3
CC(=O)N1c2ccc(S(=O)(=O)NCCC(=O)Nc3ccc(OC(F)(F)F)cc3)cc2CC1C (stereo not drawn) | -9.4 | 11.0 | 7.0 | -13.9 | 2.1 | 14.1
Cc1cc2c(cc1C)C(c1ccccc1Br)CC(=O)N2 (stereo not drawn) | 3.8 | 6.4 | 17.1 | 7.3 | 17.4 | 16.5
CC(NC(=O)COC(=O)c1cc(NS(=O)(=O)c2ccc(Cl)c([N+](=O)[O-])c2)ccc1O)C1CC2CCC1C2 (stereo not drawn) | -13.3 | 10.5 | -4.8 | 108.1* | 9.7 | 14.2
CCCCNC(=S)NCc1ccc2[nH]c3c(c2c1)CCCC3 | 1.7 | 1.5 | 9.2 | 10.7 | -9.1 | -3.6
O=C(/C=C/c1ccc2c(c1)OCO2)NCCSCc1cccc(Cl)c1 | 27.4 | -4.2 | 11.8 | 102.2* | 2.2 | 15.5
O=C(/C=C/c1ccc2c(c1)OCO2)Nc1ccc(Cl)cn1 | -76.3 | -85.0 | -95.7 | 88.2* | -109.6 | -101.5
CCOc1ccc2c(c1)-c1c(ssc1=S)C(C)(C)N2C(=O)c1ccco1 | -81.0 | -0.1 | 45.7 | 85.1* | 10.7 | 34.8
CN1CN=C(NS(=O)(=O)c2ccc([N+](=O)[O-])cc2)NC1 | 10.1 | 4.6 | -2.4 | 0.6 | -7.5 | 19.9
Cc1cc2ccccn2c1C(=O)c1cc([N+](=O)[O-])cc([N+](=O)[O-])c1 | -3.3 | -6.0 | 16.5 | -4.9 | 2.3 | -5.9
COc1ccc(Cc2nc3c4c(ncn3n2)Oc2ccc3ccccc3c2C4c2ccc(OC)c(OC)c2)cc1 (stereo not drawn) | 20.7 | 3.3 | 38.1 | 13.8 | 9.8 | 33.2
CCOc1ccc2nc(NCCCO)[nH]c2c1 | 3.8 | 3.8 | 8.0 | -13.5 | 20.0 | 23.3
N/C(=N\OC(=O)/C=C/c1ccccc1Cl)c1ccncc1 | -154.5 | -81.8 | -136.7 | . | -126.1 | -290.5
Cc1ccc(C(=O)CSC2=C(C#N)C(c3ccco3)C3=C(CC(C)(C)CC3=O)N2)cc1 (stereo not drawn) | 10.2 | 3.0 | 4.5 | 97.2* | -2.2 | 22.3
